Measurements published in PubChem BioAssay (EPA / NIEHS).
Active and inactive are the calls of the source. Rule for the calls: active = hit-call score of the fitted dose curve at least 0.9, where 1 is the maximum; inactive = score below 0.9.

Legend:
Details in all cases: mRNA level, 48 h; actives raise or lower the signal
[1] = read-out: Tumor necrosis factor receptor superfamily member 6 (Homo sapiens) (UniProt P25445); assay: LTEA_HepaRG_FAS: Life Technologies and Expression Analysis (LTEA) Assay for Fas cell surface death receptor (FAS) using HepaRG (AID 2283447)
Summary of the method: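 FAS transcript level was measured by TaqMan qRT-PCR against three housekeeping genes after 48 h chemical exposure. Cells were HepaRG, 0.5% DMSO vehicle, with a top concentration of 100 uM and half-log dilutions over eight points, in duplicate.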

[2] = read-out: Fatty acid synthase (Homo sapiens) (UniProt P49327); assay: LTEA_HepaRG_FASN: Life Technologies and Expression Analysis (LTEA) Assay for Fatty Acid Synthase (FASN) using HepaRG (AID 2283448)
Summary of the method: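 FASN transcript measured by TaqMan qRT-PCR, normalised to three housekeeping genes, after 48 h chemical exposure of HepaRG cells. Eight-point half-log series from 100 uM in 0.5% DMSO, duplicates; gain or loss fitted against vehicle.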

[3] = read-out: Cyclin D2 (CCND2), CCND2 (gene 894); assay: LTEA_HepaRG_CCND2: Life Technologies and Expression Analysis (LTEA) Assay for Cyclin D2 (CCND2) using HepaRG (AID 2283449)
Summary of the method: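 CCND2 transcript levels, quantified by qRT-PCR and normalised to three housekeeping genes, were fitted bidirectionally against 0.5% DMSO. HepaRG cultures were dosed 48 h in duplicate with an 8-point half-log series up to 100 uM.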

[4] = read-out: Cyclin Dependent Kinase Inhibitor 1A (CDKN1A), CDKN1A (gene 1026); assay: LTEA_HepaRG_CDKN1A: Life Technologies and Expression Analysis (LTEA) Assay for Cyclin Dependent Kinase Inhibitor 1A (CDKN1A) using HepaRG (AID 2283450)
Summary of the method: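 Cryopreserved HepaRG cells were plated and cultured 48 h, then switched to serum-free induction medium. Chemicals (eight half-log concentrations, top 100 uM, 0.5% DMSO) were applied for 48 h. Lysates underwent qRT-PCR for CDKN1A with housekeeping normalization.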

[5] = read-out: Cyclin D1 (CCND1), CCND1 (gene 595); assay: LTEA_HepaRG_CCND1: Life Technologies and Expression Analysis (LTEA) Assay for Cyclin D1 (CCND1) using HepaRG (AID 2283451)
Summary of the method: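 Human liver HepaRG line; 48 h dosing, 8 conc. ≤100 uM, 0.5% DMSO; TaqMan qRT-PCR mRNA, 3 housekeeping genes; bidirectional curve fit vs DMSO.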

[6] = read-out: catalase (CAT), CAT (gene 847); assay: LTEA_HepaRG_CAT: Life Technologies and Expression Analysis (LTEA) Assay for catalase (CAT) using HepaRG (AID 2283452)
Summary of the method: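 Expression of CAT was quantified by TaqMan qRT-PCR with ACTB/GAPDH/POLR2A normalization after 48 h chemical exposure of HepaRG. Eight-point half-log series, top 100 uM, in 0.5% DMSO; gain or loss fitted against vehicle.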

[7] = read-out: flavin-containing dimethylaniline monooxygenases 3 (FMO3), FMO3 (gene 2328); assay: LTEA_HepaRG_FMO3: Life Technologies and Expression Analysis (LTEA) Assay for flavin-containing dimethylaniline monooxygenases 3 (FMO3) using HepaRG (AID 2283453)
Summary of the method: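 FMO3 transcript quantified by TaqMan qRT-PCR against three housekeeping genes after 48 h chemical exposure of HepaRG cells. Eight-point half-log series, top 100 uM, 0.5% DMSO vehicle; phenobarbital 1mM induction control; up- or down-regulation fitted.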

[8] = read-out: Forkhead box O1 (FOXO1), FOXO1 (gene 2308); assay: LTEA_HepaRG_FOXO1: Life Technologies and Expression Analysis (LTEA) Assay for Forkhead box O1 (FOXO1) using HepaRG (AID 2283456)
Summary of the method: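 FOXO1 transcript quantified by qRT-PCR after 48 h chemical exposure (top 100 uM, half-log steps, 0.5% DMSO) of HepaRG cells, housekeeping-normalized (ACTB/GAPDH/POLR2A). Changes fitted in both directions relative to vehicle.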

[9] = read-out: growth arrest and DNA damage 45 (GADD45A), GADD45A (gene 1647); assay: LTEA_HepaRG_GADD45A: Life Technologies and Expression Analysis (LTEA) Assay for growth arrest and DNA damage 45 (GADD45A) using HepaRG (AID 2283458)
Summary of the method: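 GADD45A expression was measured by TaqMan qRT-PCR against three housekeeping genes (ACTB, GAPDH, POLR2A) after 48 h treatment of HepaRG cells. Eight-point half-log series up to 100 uM in 0.5% DMSO, run in duplicate.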

[10] = read-out: Forkhead box O3 (FOXO3), FOXO3 (gene 2309); assay: LTEA_HepaRG_FOXO3: Life Technologies and Expression Analysis (LTEA) Assay for Forkhead box O3 (FOXO3) using HepaRG (AID 2283459)
Summary of the method: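 FOXO3 transcript measured by qRT-PCR (normalized to ACTB, GAPDH, POLR2A) after 48 h exposure of HepaRG cells in serum-free induction medium. Duplicates, eight half-log concentrations up to 100 uM, 0.5% DMSO; gain or loss fitted against DMSO.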

[11] = read-out: CFLAR gene, CFLAR (gene 8837); assay: LTEA_HepaRG_CFLAR: Life Technologies and Expression Analysis (LTEA) Assay for CFLAR gene using HepaRG (AID 2283455)
Summary of the method: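 Transcript level by qRT-PCR (normalized to ACTB, GAPDH and POLR2A) after 48 h chemical exposure of HepaRG cells, top concentration 100 uM with half-log steps, 0.5% DMSO vehicle, duplicates; fitted bidirectionally against DMSO baseline.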

Measured: outcome

Sequence of Fatty acid synthase (Homo sapiens) (P49327 whole entry, looked up): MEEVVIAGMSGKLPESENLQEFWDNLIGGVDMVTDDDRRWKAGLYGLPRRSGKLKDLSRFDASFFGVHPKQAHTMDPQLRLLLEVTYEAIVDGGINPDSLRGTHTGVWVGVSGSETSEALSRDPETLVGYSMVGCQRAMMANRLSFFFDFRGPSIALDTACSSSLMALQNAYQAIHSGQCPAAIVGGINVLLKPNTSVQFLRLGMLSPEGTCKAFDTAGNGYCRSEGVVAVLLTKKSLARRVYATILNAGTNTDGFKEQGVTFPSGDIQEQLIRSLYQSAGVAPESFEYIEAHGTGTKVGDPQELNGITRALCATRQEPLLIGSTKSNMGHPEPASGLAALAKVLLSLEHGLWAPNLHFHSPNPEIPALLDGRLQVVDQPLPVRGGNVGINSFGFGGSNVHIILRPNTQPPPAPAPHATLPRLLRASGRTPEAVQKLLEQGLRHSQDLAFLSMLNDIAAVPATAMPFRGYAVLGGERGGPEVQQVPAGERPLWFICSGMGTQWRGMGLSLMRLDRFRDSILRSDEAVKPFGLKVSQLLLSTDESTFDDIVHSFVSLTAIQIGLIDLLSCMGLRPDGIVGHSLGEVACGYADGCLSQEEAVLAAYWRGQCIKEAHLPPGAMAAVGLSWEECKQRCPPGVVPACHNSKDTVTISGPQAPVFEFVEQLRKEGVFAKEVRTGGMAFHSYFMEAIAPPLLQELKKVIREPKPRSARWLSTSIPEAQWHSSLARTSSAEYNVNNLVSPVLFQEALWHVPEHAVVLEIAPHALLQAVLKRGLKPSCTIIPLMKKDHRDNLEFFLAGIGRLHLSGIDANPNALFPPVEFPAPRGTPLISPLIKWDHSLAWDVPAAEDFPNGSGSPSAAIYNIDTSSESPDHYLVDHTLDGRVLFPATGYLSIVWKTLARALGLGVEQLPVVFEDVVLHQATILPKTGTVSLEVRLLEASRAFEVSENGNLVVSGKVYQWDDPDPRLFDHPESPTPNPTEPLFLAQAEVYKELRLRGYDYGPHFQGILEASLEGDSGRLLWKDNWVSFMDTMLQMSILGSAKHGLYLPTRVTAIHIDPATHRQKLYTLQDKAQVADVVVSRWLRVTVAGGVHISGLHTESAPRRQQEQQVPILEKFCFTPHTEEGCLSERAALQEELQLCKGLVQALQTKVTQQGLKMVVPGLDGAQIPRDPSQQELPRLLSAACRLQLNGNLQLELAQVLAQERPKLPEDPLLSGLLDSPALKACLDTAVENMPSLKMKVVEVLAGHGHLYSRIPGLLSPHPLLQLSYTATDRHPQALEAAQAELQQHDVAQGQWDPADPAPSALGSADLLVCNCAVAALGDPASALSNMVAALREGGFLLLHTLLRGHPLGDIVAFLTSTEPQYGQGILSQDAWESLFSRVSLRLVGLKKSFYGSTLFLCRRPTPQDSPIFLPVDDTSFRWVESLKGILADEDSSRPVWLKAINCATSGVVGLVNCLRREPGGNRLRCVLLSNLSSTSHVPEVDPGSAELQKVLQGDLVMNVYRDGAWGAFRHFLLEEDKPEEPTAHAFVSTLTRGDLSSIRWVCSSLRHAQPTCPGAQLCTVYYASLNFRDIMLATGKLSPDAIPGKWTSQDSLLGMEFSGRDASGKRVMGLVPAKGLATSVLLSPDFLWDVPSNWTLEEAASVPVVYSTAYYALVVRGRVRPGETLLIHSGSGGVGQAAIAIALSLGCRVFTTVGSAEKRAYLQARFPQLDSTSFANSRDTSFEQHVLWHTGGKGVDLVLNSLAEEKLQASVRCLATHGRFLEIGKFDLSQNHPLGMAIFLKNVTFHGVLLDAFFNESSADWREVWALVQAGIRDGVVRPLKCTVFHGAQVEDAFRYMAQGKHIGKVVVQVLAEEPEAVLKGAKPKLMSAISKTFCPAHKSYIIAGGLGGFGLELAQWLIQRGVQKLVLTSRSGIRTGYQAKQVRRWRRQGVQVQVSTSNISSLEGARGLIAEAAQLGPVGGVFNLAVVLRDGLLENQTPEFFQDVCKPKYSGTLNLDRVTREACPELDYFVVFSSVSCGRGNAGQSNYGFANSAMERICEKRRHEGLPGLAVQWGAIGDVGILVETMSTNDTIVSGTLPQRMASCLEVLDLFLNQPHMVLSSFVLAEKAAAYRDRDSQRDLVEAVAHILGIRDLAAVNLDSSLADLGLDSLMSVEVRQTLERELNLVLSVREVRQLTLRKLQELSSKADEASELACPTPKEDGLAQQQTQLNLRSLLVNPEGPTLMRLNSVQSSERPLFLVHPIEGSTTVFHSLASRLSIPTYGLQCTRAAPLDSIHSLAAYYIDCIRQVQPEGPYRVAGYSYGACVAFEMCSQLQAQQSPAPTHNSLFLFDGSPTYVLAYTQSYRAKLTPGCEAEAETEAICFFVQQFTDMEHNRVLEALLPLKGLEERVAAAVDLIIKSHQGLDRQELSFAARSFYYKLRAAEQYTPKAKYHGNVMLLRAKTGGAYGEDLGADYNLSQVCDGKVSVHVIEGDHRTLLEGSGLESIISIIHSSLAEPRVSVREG

CC(Cc1ccc(OCC(=O)O)cc1)NCC(O)c1csc(C(F)(F)F)n1 (centres undefined)
not listed: [11]
inactive: all other assays above

CCCCN(CCCC)N=O
not listed: [11]
inactive: all other assays above

Cc1ccc([N+](=O)[O-])cc1C
not listed: [11]
inactive: all other assays above

O=C(O)C(Cl)Cl
not listed: [11]
inactive: all other assays above

CCOc1ccc(C(C)(C)COCc2cccc(Oc3ccccc3)c2)cc1
not listed: [3] | [11]
inactive: all other assays above

OCC1CO1 (centres undefined)
not listed: [11]
inactive: all other assays above

O=C(O)C1C(C(=O)O)C2(Cl)C(Cl)=C(Cl)C1(Cl)C2(Cl)Cl (centres undefined)
not listed: [11]
inactive: all other assays above

CCCCN(CCCC)SN(C)C(=O)Oc1cccc2c1OC(C)(C)C2
inactive: all assays above

ClC1=C(Cl)C2(Cl)C3C(Cl)C(Cl)CC3C1(Cl)C2(Cl)Cl (centres undefined)
not listed: [11]
inactive: all other assays above

CCCCc1ccccc1
not listed: [11]
inactive: all other assays above

ClC(Cl)c1ccccc1
not listed: [11]
inactive: all other assays above

ClC(Cl)(Cl)c1ccccc1
not listed: [11]
inactive: all other assays above

O=P1(N(CCCl)CCCl)NCCCO1 (centres undefined)
not listed: [11]
inactive: all other assays above

CSC(C)(C)C=NO
not listed: [3] | [11]
inactive: all other assays above
